Screening results as filed in PubChem.
In the library only some 10% were active in any assay of this set; here they are far more common.
HEK cytotox: cytotoxic compounds in HEK 293 cells | HEK 293 viability, ATP luminescence (CellTiter-Glo), 48-72 h | Potency, µM (top dose mostly 115 µM), for inactives: top-dose activity change, negative = cytotoxicity, hits mostly inhibitors | 6.6% of 94,000 active; further: nearly all actives have a fitted effect of over 60% in size
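HEK 293 cells seeded at 250 cells/well were exposed to compound for 48 or 72 hr at 37 degree Celsius. Viability taken as ATP content by CellTiter-Glo luminescence.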
NIH3T3 tox: NIH 3T3 cell cytotoxicity; NIH 3T3 viability, CellTiter-Glo ATP luminescence, 48-72 h; Potency, µM (series often up to 96.7 µM), inactives show at the highest dose activity change, negative = cytotoxicity, hits mostly inhibitors; 4.3% of 94,000 active; further: nearly all actives have a fitted effect of over 55% in size
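NIH 3T3 cells at 400 cells/well received 23 nL of compound by pintool and were incubated 48 or 72 h at 37 °C. Viability was read as ATP-coupled CellTiter-Glo luminescence.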
FLuc inh: blocks purified firefly luciferase enzyme activity. P08659. purified P. pyralis luciferase, luminescence, biochemical. Potency, µM (titrated, usually from 115 µM), usual class: inhibitors. 2.5% of 76,000 active; further: nearly all actives have a fitted effect of over 65% in size
Target sequence (P08659 whole entry, looked up): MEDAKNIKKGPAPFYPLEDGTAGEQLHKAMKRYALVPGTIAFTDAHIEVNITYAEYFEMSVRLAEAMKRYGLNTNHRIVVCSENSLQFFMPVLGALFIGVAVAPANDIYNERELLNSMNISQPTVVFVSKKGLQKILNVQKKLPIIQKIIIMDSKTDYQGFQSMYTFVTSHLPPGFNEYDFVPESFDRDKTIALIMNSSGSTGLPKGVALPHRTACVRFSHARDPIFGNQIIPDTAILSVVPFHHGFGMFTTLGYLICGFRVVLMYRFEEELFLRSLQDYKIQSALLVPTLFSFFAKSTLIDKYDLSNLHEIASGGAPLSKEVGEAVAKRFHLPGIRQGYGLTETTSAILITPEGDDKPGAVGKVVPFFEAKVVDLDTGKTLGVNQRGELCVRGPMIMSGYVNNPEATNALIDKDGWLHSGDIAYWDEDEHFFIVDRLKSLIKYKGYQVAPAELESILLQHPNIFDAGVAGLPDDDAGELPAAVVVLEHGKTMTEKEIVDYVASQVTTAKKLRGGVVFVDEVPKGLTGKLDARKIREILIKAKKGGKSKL
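Luminescence read by CCD imager after adding enzyme (10nM final) to wells holding compound, titrated in qHTS. Substrates 10uM each D-luciferin and ATP; buffer 50mM Tris acetate pH 7.5, 10mM Mg acetate, Tween-20, BSA.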
NPR1 antag: human Npr1 receptor antagonism. P16066. AID 1347048. Potency, µM (top dose mostly 46.3 µM), for inactives: at the top dose activity change, negative = inhibition, usual class: inhibitors. 1.6% of 76,000 active. HEK293 hNpr1 GloSensor cGMP, ANP-stimulated luminescence; calls by dose curve; further: nearly all actives have a fitted effect of over 60% in size
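Compound pre-incubated 30 min at room temperature on GloSensor-loaded HEK293 cells stably carrying hNpr1 and the pGS-40F cGMP biosensor. Stimulation uses hNppA at 0.1 nM final; luminescence is taken at baseline and 20 min post-agonist.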
GPT2 inhibitor: GPT2 alanine aminotransferase inhibition | Recombinant GPT2, coupled pyruvate oxidase/HRP Amplex Red fluorescence | AID 1671188 | 0.25% of 100,000 active | Potency, µM (top dose mostly 57.7 µM), for inactives: at the highest dose activity change, negative = inhibition, hits mostly inhibitors | Q8TD30; further: nearly all actives have a fitted effect of over 60% in size
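GPT2 10ng/uL, a-KG 250uM, L-Ala 2mM, HEPES pH7.5 + 0.0001% Tween; 30 min RT. Then Amplex mix (PO/HRP/ThPP), 30 min RT dark, fluorescence. AOA 50uM used as positive control.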
* marks the source's active call; other numbers are inactive results; [ ] = dose if it differs, or a comment. Unless noted, the call rests on the fitted dose curve; in most records, active means well fitted curve in the direction sought with a large enough effect; inconclusive means small, poorly fitted or top-dose-only effect, or another doubt; inactive means no such curve, though single readings can be large; an effect the other way counts as inactive or inconclusive. On the % scale 0 is the no-effect control and ±100 the full control effect; potency means the concentration at half of the fitted maximal effect.

For CC(C)c1ccc(CNC(=O)c2ccc(Cn3ccn4nc5c(c4c3=O)CCCC5)cc2)cc1 the results were HEK cytotox -43%, NIH3T3 tox inconclusive, FLuc inh inactive, NPR1 antag -20% and GPT2 inhibitor inactive.
Screening COc1ccc(Cl)cc1-c1ccc2c(c1)C(=O)N1CC[C@H](NC(=O)c3cccs3)C[C@H]1C(=O)N2 returned HEK cytotox 32µM*, NIH3T3 tox inconclusive, FLuc inh inactive, NPR1 antag -25% and GPT2 inhibitor -12%.
For CN1CC2(CCCN(CC3CC3)C2)c2cc(C(=O)NCCc3ccccc3)ccc21 (stereo not given) the results were HEK cytotox inconclusive, NIH3T3 tox 79µM*, FLuc inh inactive, NPR1 antag -14%[70.6 µM] and GPT2 inhibitor inactive.
Cc1cccc(C(=O)NC2CCCN(Cc3ccc(-c4cc(C)cc(C)c4)cc3)C2)c1 (stereo not given) was read as HEK cytotox 40µM*, NIH3T3 tox inconclusive and GPT2 inhibitor inactive.
Screening Cc1nn(-c2ccccc2)c(C)c1[C@@H]1C=C[C@@H](NC(=O)CCCC(=O)O)C1 returned HEK cytotox inactive, NIH3T3 tox inactive, FLuc inh inactive, NPR1 antag 6%[70.6 µM] and GPT2 inhibitor inactive.
Screening O=C(NCCN1CCOCC1)c1ccc(-c2ccc(N3CCSCC3)nc2)cc1 returned HEK cytotox inconclusive, NIH3T3 tox -7%, FLuc inh inconclusive, NPR1 antag -14% and GPT2 inhibitor -8%.
Screening Cc1nc(C)c(C(=O)N2CCC(Oc3ccc(-c4noc(C5CC5)n4)cc3)C2)s1 (stereo not given) returned HEK cytotox 20µM*, NIH3T3 tox inconclusive, FLuc inh inactive, NPR1 antag inconclusive and GPT2 inhibitor inactive.
Screening COc1ccccc1CNC(=O)c1c(C)oc2ccn(Cc3cccc(F)c3)c(=O)c12 returned HEK cytotox inconclusive, NIH3T3 tox inconclusive, FLuc inh inconclusive, NPR1 antag -19% and GPT2 inhibitor 3%.
Screening Cc1ccc(Nc2ccnc(N3CCC(C(=O)NCc4ccc(F)cc4)CC3)n2)cc1 returned HEK cytotox inconclusive, NIH3T3 tox inconclusive and GPT2 inhibitor inactive.
`CN(C)c1nccnc1OC1CCN(C(=O)CCC(=O)c2ccc(F)cc2)C1` (stereo not given) gave HEK cytotox inconclusive, NIH3T3 tox -20%, FLuc inh inconclusive, NPR1 antag -3% and GPT2 inhibitor inactive.
`CCc1ccc(S(=O)(=O)N2CCC(OC3CCN(Cc4ccccc4)CC3)CC2)cc1` gave HEK cytotox inconclusive, NIH3T3 tox 35µM*, FLuc inh inactive, NPR1 antag -1% and GPT2 inhibitor inactive.
O=C1CCN(Cc2ccncc2)CCCC(C(=O)N2CCc3ccccc32)CCN1 (stereo not given) was read as HEK cytotox -20%, NIH3T3 tox -17%, FLuc inh inactive, NPR1 antag 4% and GPT2 inhibitor inactive.
For COCCN1C[C@H]2CN(Cc3cccc(OC)c3)CCN2C1=O the results were HEK cytotox inactive, NIH3T3 tox inactive, FLuc inh inactive, NPR1 antag -2%[70.6 µM] and GPT2 inhibitor 0%[88.5 µM].
`CCOC(=O)C1CCN(C(=O)c2ccc3nnc(-c4ccc(OC(F)(F)F)cc4)n3c2)CC1` gave HEK cytotox -17%, NIH3T3 tox inconclusive and GPT2 inhibitor inconclusive.
`COc1ccc2[nH]c(C[C@@H]3C[C@@H](C(C)C)[C@H](CNCc4ccccc4O)C=C3C)nc2n1` gave HEK cytotox 45µM*, NIH3T3 tox 35µM*, FLuc inh inactive, NPR1 antag inconclusive and GPT2 inhibitor -3%[88.5 µM].
`COc1cccc(Nc2cc3[nH]ccc3c(C(=O)NCc3c(C)cc(C)[nH]c3=O)n2)c1` gave HEK cytotox 71µM*, NIH3T3 tox 40µM*, FLuc inh inconclusive, NPR1 antag 1%[70.6 µM] and GPT2 inhibitor 4%[88.5 µM].
